For 14 molecules, composite z-score and z-score results are on record in PubChem BioAssay.

SMILES strings stand for the structures. The source made the active and inactive calls. Unless noted, how the calls were made is not given here.

In experiment [1] the test system is XIP peptide (Xip251-270) binding. Kind of experiment: XIP fragment 251-270 binding compounds – biochemical, small-molecule microarray, fluorescence 635/667 nm, 0.1 µg/mL protein, primary screen (AID 1182). As to conditions: fluorescent protein binding, 635 nm, higher = more signal, called active from +8 up or from −8 down.
The test system of another experiment is XIP peptide (Xip251-270). Kind of experiment: compounds binding XIP fragment 251-270 – biochemical, small-molecule microarray, fluorescence 635/667 nm, 0.5 µg/mL protein, primary screen (AID 1183). As to conditions: fluorescence 635 nm, higher = more signal.
Experiment [2] is described as follows: blood-stage malaria parasite viability loss – strain 3D7, DAPI fluorescence, 100 nL, primary screen (AID 1184).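 Further: parasites grown inside human red blood cells in medium with human serum.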 As to conditions: P. falciparum 3D7 growth, 3 d, higher = more signal.
The target in experiment [3] is Homeobox protein Hox-A13 (Mus musculus) (UniProt Q62424). Kind of experiment: disruptors of Hoxa13 oligonucleotide interaction – biochemical, fluorescence polarization, labeled oligonucleotide, primary screen (AID 1185). As to conditions: Hoxa13:DNA binding, 15 min, higher = more signal, called active from +8 up or from −8 down. A general note: Polarisation of emitted light reports the rotation of a fluorescent probe.
Sequence of Homeobox protein Hox-A13 (Mus musculus) (Q62424 whole entry, looked up): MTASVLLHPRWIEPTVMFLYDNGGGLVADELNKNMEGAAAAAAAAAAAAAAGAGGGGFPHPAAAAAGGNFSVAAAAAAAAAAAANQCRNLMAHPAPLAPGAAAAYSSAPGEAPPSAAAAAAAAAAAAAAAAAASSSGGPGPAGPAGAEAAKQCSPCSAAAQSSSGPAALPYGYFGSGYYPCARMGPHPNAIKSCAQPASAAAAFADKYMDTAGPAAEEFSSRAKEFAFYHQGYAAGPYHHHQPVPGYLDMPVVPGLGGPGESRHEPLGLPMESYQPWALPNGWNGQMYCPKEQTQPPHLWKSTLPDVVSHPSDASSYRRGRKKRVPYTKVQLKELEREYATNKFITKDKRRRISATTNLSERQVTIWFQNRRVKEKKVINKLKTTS

Experiment [4] can be described thus: blockers of DNA damage checkpoint Chk1 activation – imaging, HeLa, hydroxyurea, phospho-Chk1 antibody, percent positive cells, primary screen (AID 1186). To be noted: hydroxyurea-induced phospho-Chk1 immunofluorescence imaging, higher = more signal.
Experiment [5] can be described thus: blockers of DNA damage checkpoint Chk1 activation – imaging, HeLa, hydroxyurea, phospho-Chk1 nuclear intensity, primary screen (AID 1187). To be noted: hydroxyurea-induced phospho-Chk1 immunofluorescence imaging, higher = more signal.

For `CCCC[C@@H]1C[C@H]1[C@@H](NC(=O)c1ccc(-c2ccccc2)cc1)c1ccc(-c2ccccc2)cc1`, the composite z-score in experiment [1] was 0.0014 (inactive); in the experiment on XIP peptide (Xip251-270), -0.532. In addition, the z-score in experiment [2] was -1.05; in experiment [3] it was -1.24 (inactive); in experiment [4], 0.558 (inactive); in experiment [5], 0.394 (inactive).

Regarding `O=C1O[C@H](c2ccccc2)[C@H](c2ccccc2)N2[C@H]1[C@@H](C(=O)O)[C@]1(C(=O)Nc3ccc(C#CC4(O)CCCCCC4)cc31)[C@H]2c1ccc(OCCO)cc1`, the composite z-score is 1.31 (inactive) in experiment [1] and 0.599 in the experiment with XIP peptide (Xip251-270). For the same molecule, the z-score in experiment [2] is 0.362; in experiment [3], -6.3 (inactive); in experiment [4] it was -0.125 (inactive); in experiment [5] it was -0.198 (inactive).

As to `COCCOC(=O)N1C(=O)[C@@]2(c3cc(C#CCCO)ccc31)[C@H](c1ccccc1OCCO)N1[C@H](c3ccccc3)[C@H](c3ccccc3)OC(=O)[C@H]1[C@@H]2C(=O)N1CCN(c2ncccn2)CC1`, the composite z-score was 0.377 (inactive) in experiment [1] and 0.783 in the experiment on XIP peptide (Xip251-270). Also, the z-score in experiment [2] was -1.89; in experiment [3], -1.16 (inactive); in experiment [4], -0.0825 (inactive); in experiment [5], -0.157 (inactive).

Regarding `CC(C)OC(=O)CC(=O)CC(O)c1ccc(C#N)cc1` (centres undefined), the values for the composite z-score (in experiment [1]; in the experiment on XIP peptide (Xip251-270)) were 3.17 (inactive) and 0.21, respectively. In addition, the z-score in experiment [2] is 0.393; in experiment [3], -0.306 (inactive); in experiment [4], -1.26 (inactive); in experiment [5], -1.44 (inactive).

Regarding `O=C1N(CCS(=O)(=O)c2ccccc2)c2ccccc2C[C@@]12COC(c1ccc(OCCCO)cc1)=N2`, the composite z-score is 2.06 (inactive) in experiment [1] and 0.861 with XIP peptide (Xip251-270). The z-score in experiment [2] is -1.39; in experiment [3], -4.69 (inactive); in experiment [4] it was -0.0621 (inactive); in experiment [5], -0.223 (inactive).

As to `COc1cc(C(O)C2C=CC3C(=O)N(c4ccccc4)C(=O)C3N2Nc2ccc(C#N)cc2)cc(OC)c1OC` (centres undefined), the composite z-score in experiment [1] was 1.42 (inactive); with XIP peptide (Xip251-270) it was 0.906. In addition, the z-score in experiment [2] was 0.162; in experiment [3] it was -4.55 (inactive); in experiment [4] it was 0.859 (inactive); in experiment [5], 0.668 (inactive).

In the case of `[N-]=[N+]=NCc1ccccc1C[C@@]1(C(=O)NCC(O)CO)N=C(c2ccc(OCCCO)cc2)O[C@@H]1c1ccccc1CN=[N+]=[N-]` (some centres undefined), the composite z-score is -0.0479 (inactive) in experiment [1] and 0.748 in the experiment on XIP peptide (Xip251-270). Also, the z-score in experiment [2] was -2.01; in experiment [3], -3.3 (inactive); in experiment [4], -0.0621 (inactive); in experiment [5], 0.0477 (inactive).

As for `C=CC[C@@]1(C(=O)NCC(O)CO)N=C(c2ccc(OCCCO)cc2)O[C@@H]1c1ccccc1N=[N+]=[N-]` (some centres undefined), the figures for the composite z-score (in experiment [1]; with XIP peptide (Xip251-270)) were 1.06 (inactive) and 0.885, respectively. Further, the z-score is -1.84 in experiment [2], -3.62 (inactive) in experiment [3], -0.0138 (inactive) in experiment [4] and 0.107 (inactive) in experiment [5].

With `Cc1cc(C)c(C(O)C2C=CC3C(=O)N(C)C(=O)C3N2Nc2ccccc2)c(C)c1` (centres undefined), the composite z-score in experiment [1] is -0.0222 (inactive); in the experiment with XIP peptide (Xip251-270) it was 0.794. The z-score was 0.642 in experiment [2], -2.71 (inactive) in experiment [3], 0.195 (inactive) in experiment [4] and -0.137 (inactive) in experiment [5].

In the case of `O=C1OCCC=C[C@H]2OC34C=CCN(c5ccc6ccccc6c5)C(=O)[C@H]3N(CCCCCO)C(=O)[C@@H]4C12` (some centres undefined), the composite z-score in experiment [1] is 0.427 (inactive); in the experiment on XIP peptide (Xip251-270), 0.385. Further, the z-score in experiment [2] was 0.405; in experiment [3], -5.5 (inactive); in experiment [4], -0.202 (inactive); in experiment [5], 0.891 (inactive).

Consider `O=C1O[C@@H](c2ccccc2)[C@@H](c2ccccc2)N2[C@@H](c3ccc(OCCO)cc3)[C@]3(C(=O)Nc4ccccc43)[C@@H](C(=O)Nc3nc4ccccc4s3)[C@H]12`, for which the composite z-score in experiment [1] is 0.615 (inactive); in the experiment with XIP peptide (Xip251-270) it was 0.841. The z-score is -0.161 in experiment [2], 2.18 (inactive) in experiment [3], -0.469 (inactive) in experiment [4] and -0.781 (inactive) in experiment [5].

Consider `O=c1oc(-c2ccccc2)nc2cc(Br)ccc12`, for which the composite z-score in experiment [1] is -0.208 (inactive); in the experiment on XIP peptide (Xip251-270) it was -0.0114. The z-score was 1.64 in experiment [2], 4.46 (inactive) in experiment [3], 0.208 (inactive) in experiment [4] and 0.0639 (inactive) in experiment [5].

Regarding `CC(=O)NCCCC[C@@H]1NC(=O)[C@@H]2C[C@H](C(=O)NCCCCCCNC(=O)CS)[C@H](c3ccc(O)cc3)N2C1=O`, the composite z-score in experiment [1] was 0.757 (inactive); in the experiment with XIP peptide (Xip251-270) it was 0.596. Besides, the z-score was 0.648 in experiment [2], -5.16 (inactive) in experiment [3], 0.34 (inactive) in experiment [4] and 0.0918 (inactive) in experiment [5].

As for `CC(C)CNC(=O)[C@@]1(c2ccc([N+](=O)[O-])cc2)CC(=O)N(CC23CC4CC(CC(C4)C2)C3)[C@@H]1c1ccc(CO)cc1I`, the figures for the composite z-score (in experiment [1]; in the experiment on XIP peptide (Xip251-270)) were 0.106 (inactive) and 0.719, respectively. In addition, the z-score is -0.534 in experiment [2], -3.42 (inactive) in experiment [3], -0.264 (inactive) in experiment [4] and -0.135 (inactive) in experiment [5].
